# Laboratory results as given in PubChem BioAssay AID488984 (The Scripps Research Institute Molecular Screening Center, 2010).
# The source made the active and inactive calls. Cut-off read from the data, not from the text of the source: active = inhibition above about 55%; inactive = the rest.
# Tested on: SARS coronavirus 3C-like protease (3CLpro, nsp5)
# Assay: blockers of SARS 3CLpro activity – biochemical, fluorescence, set 2, late-stage follow-up (AID 488984)
# Details: recombinant 3CLpro, fluorogenic peptide cleavage; at 100 µM; hits give high values
row,SMILES,inhibition
1,CC(C)(C)NC(=O)C(c1cccnc1)N(C(=O)Cc1cccnc1)C1CC1 (stereo not drawn),7.01% (inactive)
2,CC(C)(C)NC(=O)C(c1ccsc1)N(C(=O)c1ccco1)c1ccc(OC(F)F)cc1 (stereo not drawn),25.9% (inactive)
3,CC(C)c1ccc(N(C(=O)Cc2c[nH]c3ccccc23)C(C(=O)NC(C)(C)C)c2ccsc2)cc1 (stereo not drawn),7.61% (inactive)
4,CC(C)c1ccc(N(C(=O)c2ccc(C#N)cc2)C(C(=O)NC(C)(C)C)c2cccnc2)cc1 (stereo not drawn),-3.85% (inactive)
5,CC(C)(C)NC(=O)C(c1cccnc1)N(C(=O)Cc1cccc2ccccc12)C1CC1 (stereo not drawn),2.44% (inactive)
6,CC(C)(C)NC(=O)C(c1ccsc1)N(C(=O)c1ccc(C(F)(F)F)nc1)C1CC1 (stereo not drawn),11.3% (inactive)
7,CC(C)(C)NC(=O)C(c1ccsc1)N(C(=O)c1n[nH]c2ccccc12)c1ccc(C(C)(C)C)cc1 (stereo not drawn),17.9% (inactive)
8,Cc1nc2ccccc2n1CC(=O)N(c1ccc(C(C)(C)C)cc1)C(C(=O)NC(C)(C)C)c1ccsc1 (stereo not drawn),2.02% (inactive)
9,CC(C)(C)NC(=O)C(c1cccnc1)N(C(=O)Cc1cccnc1)c1ccc(C(C)(C)C)cc1 (stereo not drawn),20.2% (inactive)
10,CC(C)(C)NC(=O)C(c1cccnc1)N(C(=O)Cc1cccnc1)c1ccc(F)cc1 (stereo not drawn),5.7% (inactive)
11,CC(C)c1ccc(N(C(=O)Cc2cccc3ccccc23)C(C(=O)NC(C)(C)C)c2cccnc2)cc1 (stereo not drawn),-1.29% (inactive)
12,CC(C)(C)NC(=O)C(c1cccnc1)N(C(=O)c1ccco1)c1ccc(F)cc1 (stereo not drawn),-4.66% (inactive)
13,CC(C)(C)NC(=O)C(c1cccnc1)N(C(=O)Cc1c[nH]c2ccccc12)c1ccc(F)cc1 (stereo not drawn),5.7% (inactive)
14,CC(C)(C)NC(=O)C(c1cccnc1)N(C(=O)c1n[nH]c2ccccc12)c1ccc(C(C)(C)C)cc1 (stereo not drawn),20.6% (inactive)
15,CC(C)(C)NC(=O)C(c1ccsc1)N(C(=O)Cc1cccc2ccccc12)C1CC1 (stereo not drawn),16.5% (inactive)
16,CC(C)(C)NC(=O)C(c1ccsc1)N(C(=O)c1n[nH]c2ccccc12)c1ccc(OC(F)F)cc1 (stereo not drawn),14.3% (inactive)
17,CC(C)(C)NC(=O)C(c1cccnc1)N(C(=O)c1n[nH]c2ccccc12)c1ccc(OC(F)F)cc1 (stereo not drawn),24.6% (inactive)
18,CC(C)(C)NC(=O)C(c1ccsc1)N(C(=O)c1cccc2c1CCCC2)c1ccc(F)cc1 (stereo not drawn),14.4% (inactive)
19,CC(C)C(=O)Nc1ccc(N(C(=O)Cn2nnc3ccccc32)C(C(=O)NC(C)(C)C)c2ccsc2)cc1 (stereo not drawn),96.7% (active)
20,CC(C)c1ccc(N(C(=O)Cc2cccnc2)C(C(=O)NC(C)(C)C)c2cccnc2)cc1 (stereo not drawn),2.83% (inactive)
21,CC(C)(C)NC(=O)C(c1ccsc1)N(C(=O)c1n[nH]c2ccccc12)c1ccc(F)cc1 (stereo not drawn),15.3% (inactive)
22,Cc1nccn1CC(=O)N(c1ccc(C(C)(C)C)cc1)C(C(=O)NC(C)(C)C)c1ccsc1 (stereo not drawn),0.41% (inactive)
23,CC(C)(C)NC(=O)C(c1ccsc1)N(C(=O)Cn1nnc2ccccc21)c1ccc(C(C)(C)C)cc1 (stereo not drawn),2.8% (inactive)
